Over roughly 110,000 compounds, “z-score” has its median near -0.1; the highest 2% begin near 2. Only a selection was taken, and the highest values are over-represented in it overall. The source made the active and inactive calls.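 How the source made its calls: active means z-score in the third read window above 3 or below -3; inactive means the rest.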

The target in the experiment is Metabotropic glutamate receptor 8 (Rattus norvegicus) (UniProt P70579). Kind of experiment: rat mGluR8 modulators via GIRK flux, primary screen, cell-based, thallium flux, HTS (AID 488969). Particulars: HEK293 rat mGluR8, GIRK (G protein-gated inwardly rectifying potassium channel) thallium flux, FluoZin2; at 10 µM; stronger effect = higher value; submaximal glutamate (EC20) added with thallium.
Sequence of Metabotropic glutamate receptor 8 (Rattus norvegicus) (P70579 whole entry, looked up): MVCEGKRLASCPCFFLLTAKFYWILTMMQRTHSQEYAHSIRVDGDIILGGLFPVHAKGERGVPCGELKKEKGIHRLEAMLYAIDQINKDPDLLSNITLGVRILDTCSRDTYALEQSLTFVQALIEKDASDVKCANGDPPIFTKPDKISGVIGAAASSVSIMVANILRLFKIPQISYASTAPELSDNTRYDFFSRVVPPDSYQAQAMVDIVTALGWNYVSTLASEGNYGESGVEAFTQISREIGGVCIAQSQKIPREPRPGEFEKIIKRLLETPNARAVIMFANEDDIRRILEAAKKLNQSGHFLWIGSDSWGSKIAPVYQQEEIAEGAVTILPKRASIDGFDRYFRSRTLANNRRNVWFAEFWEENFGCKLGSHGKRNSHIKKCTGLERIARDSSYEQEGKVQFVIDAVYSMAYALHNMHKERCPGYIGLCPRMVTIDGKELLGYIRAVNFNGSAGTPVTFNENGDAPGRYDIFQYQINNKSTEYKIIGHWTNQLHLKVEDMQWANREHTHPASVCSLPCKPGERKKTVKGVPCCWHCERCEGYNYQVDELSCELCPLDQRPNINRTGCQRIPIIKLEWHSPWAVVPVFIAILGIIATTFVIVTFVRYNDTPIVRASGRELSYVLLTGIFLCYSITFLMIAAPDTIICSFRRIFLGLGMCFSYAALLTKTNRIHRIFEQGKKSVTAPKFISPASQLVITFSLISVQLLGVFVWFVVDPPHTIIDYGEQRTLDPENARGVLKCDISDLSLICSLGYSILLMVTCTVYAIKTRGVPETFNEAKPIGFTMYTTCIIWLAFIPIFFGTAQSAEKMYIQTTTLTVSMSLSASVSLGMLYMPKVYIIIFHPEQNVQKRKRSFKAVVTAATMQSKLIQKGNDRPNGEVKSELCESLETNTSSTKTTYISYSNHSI
Molecule `CC(=O)C(C)Oc1ccc2c3c(c(=O)oc2c1C)CCCC3` (stereo unspecified) showed a z-score of -1.13.

`COc1ccccc1C(=O)Nc1ccc(Oc2ncnc3sc(-c4ccccc4)cc23)cc1` had a z-score of -0.975.

The molecule `COC(=O)NNC(=O)c1cccc(C)c1` showed a z-score of -0.067.

In turn, `CCCn1nc(C(=O)NCCN2CCOCC2)c2ccccc2c1=O` yielded a z-score of 0.608.

For the molecule `COc1ccc(-c2noc(CCC(=O)Nc3cc(Cl)c(OC)cc3OC)n2)cc1`, the z-score was -0.134.

`COc1cccc(Nc2nc(C)cc(C)c2C#N)c1` gave a z-score of -0.0986.

As to `O=C(NC(=S)N1CCCCCC1)C1CC1`, the z-score turned out to be 0.000532.

`Cc1ccc(/C=C(\NC(=O)c2ccc(C)cc2)c2nc(=S)[nH][nH]2)cc1` showed a z-score of 0.31.

As to `Cc1ccc(SC(C)C(=O)Nc2ccc(S(=O)(=O)N3CCOCC3)cc2)cc1` (stereo unspecified), the z-score was 6.05 (active).

Consider `COC(=O)c1ccc(C(=O)OC)c(NC(=O)CSc2ccccn2)c1`, for which the z-score is -0.644.

Molecule `CCN(CC)CCn1c(=S)[nH]c2ncccc2c1=O` returned a z-score of 0.0629.

`COCC(=O)Nc1cccc2ccccc12` registered a z-score of 0.3.

`CCCCn1c(-c2csc3ccccc23)n[nH]c1=S` displayed a z-score of 2.3.

In turn, `OCCN=c1cc(-c2ccccc2)oc2ccc(Cl)cc12` came in with a z-score of 0.389.

Take `Oc1c(Cl)cc(Cl)c2c1NCCC2`: the z-score is 5.54 (active).

For `CN(C(=O)c1ccc(C(=O)N(C)C2CCCCC2)cc1)C1CCCCC1`, the z-score was 0.244.

`O=C(Nc1ccc(OC(F)(F)F)cc1)c1n[nH]c(Cn2cncn2)n1` gave a z-score of -0.0524.

The molecule `C=CCn1c(SCC(=O)NC)nc2sc3c(c2c1=O)CCC3` yielded a z-score of -0.523.

For `COc1ccccc1C(c1nnnn1CCc1ccccc1)N1CCN(c2ccccc2)CC1` (stereo unspecified), the z-score was -0.00308.

`COc1cc(C(=O)N(Cc2ccco2)Cc2cc3ccccc3[nH]c2=O)cc(OC)c1OC` had a z-score of -0.671.

In turn, `O=C(N/N=C/c1cccn1-c1ccc([N+](=O)[O-])cc1)C(O)c1ccccc1` (stereo unspecified) returned a z-score of 0.181.

The molecule `CCOc1ccc(CNC(=O)CCn2c(=O)oc3ccccc32)cc1OC` registered a z-score of 0.903.

In turn, `Nc1[nH]n2c(=O)c3c(nc2c1N=Nc1ccc(Cl)cc1)CCCC3` had a z-score of -1.09.

Regarding `C=CCN(CC=C)C(=S)NC(=O)c1ccc(C)c(Br)c1`, the z-score is 15.3 (active).

Regarding `CC(C)Cn1c(-c2ccc(Br)o2)n[nH]c1=S`, the z-score was 1.12.

With `S=c1[nH]nc(Cc2sc(-c3ccccc3)nc2-c2ccccc2)o1`, the z-score amounted to 0.186.

For `COc1ccc(-n2c(SCCC(=O)O)nnc2-c2ccncc2)cc1`, the z-score is 0.658.

Regarding `Cc1sc2ncnc(NCc3ccco3)c2c1C`, the z-score was determined as -0.47.

Molecule `CCCC(=O)Nc1cc(=O)n(C)c(=O)n1C` displayed a z-score of -0.309.

`COc1cccc(C(=O)NC(=S)Nc2ccc(N3CCCC3)cc2)c1`: the z-score was found to be -0.087.

Take `COc1ccc(OC)c(NC(=O)CSc2nnc(CNC(=O)c3ccco3)o2)c1`: the z-score is -0.27.

Take `O=C1C(C=NCc2ccccn2)=C(O)c2ccccc21`: the z-score was -0.00613.

`Cc1nc(N2CCN(C)CC2)c2sc(=S)n(C)c2n1` displayed a z-score of 0.624.

Regarding `CC(/C=N/NC(=O)c1cc(-c2ccc(Cl)cc2)nc2ccccc12)=C\c1ccco1`, the z-score stood at 0.0726.

`Fc1cccc(Cl)c1CSc1nnc(COc2cccc3cccnc23)o1` gave a z-score of -0.675.

In the case of `O=C(/C=C/c1ccccc1)NC(NC(=S)Nc1cc(Cl)ccc1Cl)C(Cl)(Cl)Cl` (stereo unspecified), the z-score is 5.83 (active).

`Cc1cc(C)c2cccc(NC(=S)NC(=O)c3ccccc3)c2n1`: the z-score is 0.2.

Turning to `CC(=O)N1c2ccccc2C(C)(c2ccccc2)CC1(C)C` (stereo unspecified), the z-score amounted to -0.236.

`O=C(NCc1cccnc1)c1ccc2c(=O)n(CCCN3CCCC3=O)c(=S)[nH]c2c1` displayed a z-score of -0.116.

`CCCS(=O)(=O)N1CCC(C(=O)N2CCCC2)CC1`: the z-score was found to be -1.16.

Molecule `CN(C)CCN1C(=O)c2oc3ccccc3c(=O)c2C1c1ccc(F)cc1` (stereo unspecified) returned a z-score of 1.86.

In turn, `CCCCCn1c(N)c(-c2nc3ccccc3s2)c2c([N+](=O)[O-])nn(CC)c(=O)c21` registered a z-score of -0.75.

For the molecule `COc1cccc(OC)c1C(=O)NC(=S)N1CCN(c2ccc(C(F)(F)F)cc2[N+](=O)[O-])CC1`, the z-score is 0.046.

`Cc1cc(NC(=O)CSc2nc(CC(C)(C)C)nc3c2c(=O)n(C)c(=O)n3C)no1` gave a z-score of -0.0135.

As to `NC(=O)CCn1nc(-c2ccc(Cl)cc2)c2ccccc2c1=O`, the z-score was -0.686.

In the case of `O=C(COC(=O)CCC1CCCC1)Nc1ccccc1Sc1ccccc1`, the z-score is -0.2.

On to `C=CCc1ccc(OCC(O)COCC)c(OC)c1` (stereo unspecified), for which the z-score amounted to -0.12.

Molecule `CCCC(=O)NC(NC(=S)Nc1c(C)n(C)n(-c2ccccc2)c1=O)C(Cl)(Cl)Cl` (stereo unspecified) gave a z-score of -0.165.

Turning to `CC(=O)Nc1nc2ccc(-c3nc4ccccc4o3)cc2s1`, the z-score was 2.69.

For the molecule `O=C(CNC(=O)c1cccc(F)c1)N/N=C/c1cc(Br)ccc1OC(=O)/C=C/c1ccco1`, the z-score amounted to 2.46.

As to `CCn1c(-c2cc(-c3cccc(OC)c3)nc3ccccc23)n[nH]c1=S`, the z-score was 1.92.

`O=C1NC(=S)SC1=C1CCCC1` yielded a z-score of 1.36.

In turn, `CCC/C(O)=C1\C(=O)CC(c2ccccc2)CC1=NC` (stereo unspecified) returned a z-score of -0.23.

The molecule `COCc1cc(=O)[nH]c(Nc2nc(C)c3cc(OC)ccc3n2)n1` registered a z-score of -0.401.

With `O=C(C1CCCO1)N1N=C(c2ccc(Br)cc2)CC1c1ccco1` (stereo unspecified), the z-score was -0.195.

As for `NC(=O)CSc1ncnc2c1cnn2Cc1ccccc1`, the z-score is 4.34 (active).

With `Cc1ccc(OC(=S)Nc2ccccc2)c(C)c1`, the z-score was 3.2 (active).

Regarding `CCCC(=O)Nc1cc(-c2nnc(OC)c3ccccc23)ccc1N1CCCCC1`, the z-score was -0.148.

`CC1CCCCC1NC(=O)Cn1nnc(-c2ccc(Cl)cc2)n1` (stereo unspecified): the z-score was 0.119.

On to `CCOC(=O)c1[nH]c(C)c(C(=O)NC2CCCCCC2)c1C`, for which the z-score is 0.781.

With `O=S(=O)(Nc1cccnc1)c1ccc2c(c1)OCCO2`, the z-score was determined as -0.833.

Regarding `CCOC(=O)c1c(-c2ccc(C)o2)csc1NC(=S)NC(=O)c1cccs1`, the z-score is 3.05 (active).

The molecule `COC(=O)c1ccccc1NC(=S)NC(NC(=O)c1ccccc1[N+](=O)[O-])C(Cl)(Cl)Cl` (stereo unspecified) gave a z-score of 2.67.

The molecule `Cn1ncc2cc(NC(=S)NC(=O)c3ccccc3)ccc21` came in with a z-score of 2.21.

In turn, `CCSc1nc(N)c(C#N)c(-c2ccco2)c1C#N` registered a z-score of -0.377.

As for `O=C1c2ccccc2C(=O)N1c1ccc(-c2nc3ccccc3o2)cc1`, the z-score is 0.248.

Turning to `COc1ccc(C2(CNC(C)=O)CCOCC2)cc1OC`, the z-score was 0.1.

The molecule `CCCC(=O)Nc1cc(C)c(NC(=O)C23CC4CC(CC(C4)C2)C3)cn1` came in with a z-score of 0.0448.

On to `CC(C)=CC(=O)Nc1nnc(C)s1`, for which the z-score worked out at 0.00638.

In the case of `O=C(Cc1cccs1)Nc1nnc(CCc2ccccc2)s1`, the z-score was 0.238.

The molecule `COc1cc2nc(-c3ccc(Br)o3)oc(=O)c2cc1OC` came in with a z-score of -1.58.

Take `O=c1[nH]c2ccc(Cl)cc2c(=O)n1Cc1ccco1`: the z-score was 5.27 (active).

`CC(=O)Oc1ccc2c(c1)cc(C)n2C` returned a z-score of 0.458.

In turn, `O=S(=O)(c1ccccc1)n1nc(-c2ccccc2)nc1NCc1ccco1` yielded a z-score of -0.0427.

As to `O=C(Nc1ncc2c(n1)-c1ccccc1CC2)c1cccc(Cl)c1`, the z-score turned out to be -0.891.

Molecule `Cc1ccc2c(c1)c1c(n2CC(O)Cn2nc(C)c(Br)c2C)CCCC1` (stereo unspecified) registered a z-score of 0.191.

`COC(=O)c1ccc(NC(CC(C)C)C(=O)OC)c([N+](=O)[O-])c1` (stereo unspecified) came in with a z-score of 1.05.

For `COc1ccc(C(=O)COc2ccc(NC(C)=O)cc2)cc1`, the z-score is -0.0378.

`O=C(NC(=S)Nc1ccc(Oc2ccccc2)cc1)c1ccc(Cl)cc1` yielded a z-score of 1.23.

As for `CNC(=O)CSc1nnnn1CCCOC`, the z-score is 0.0742.

`CC1CCN(S(=O)(=O)c2ccc(NC(=O)CN3CCN(C)CC3)cc2)CC1` registered a z-score of 0.193.

Regarding `CC(=O)Nc1ccc(OC(=O)c2cc3cc(Br)cc(Br)c3oc2=O)cc1`, the z-score was found to be -0.128.

Take `COc1cc2c(cc1NC(=O)COc1ccccc1OC)oc1ccccc12`: the z-score is 5.54 (active).

As to `CCC(C)n1c(SCC(=O)Nc2cc(C)on2)nc2ccccc2c1=O` (stereo unspecified), the z-score is 0.0932.

In turn, `Cc1ccc(Oc2ncc(CN3CC(C)OC(C)C3)s2)cc1` (stereo unspecified) had a z-score of -0.107.

As to `O=C(/C=C/c1ccccc1)NC(NC(=S)Nc1cccc(Cl)c1)C(Cl)(Cl)Cl` (stereo unspecified), the z-score was 1.36.

The molecule `CC(C)CCOP(=O)(c1ccccc1)c1ccccc1` showed a z-score of -2.77.

As to `COCCN=c1scc(-c2ccccc2)n1/N=C/c1c[nH]c2ccccc12`, the z-score was 2.05.

`COc1ccccc1-c1nc2cc3ccccc3cc2nc1-c1ccccc1OC` gave a z-score of -0.377.

`Cc1cccc(CSc2ncc(CO)n2C)c1` returned a z-score of 0.12.

On to `O=c1[nH]cnc2c1nc(SCc1ccccc1)n2C1OC(CO)C(O)C1O` (stereo unspecified), for which the z-score is 1.45.

As to `O=C(Cc1csc(Nc2nc(=S)[nH]c3ccccc23)n1)NCc1ccc(Cl)cc1`, the z-score is 7.05 (active).

Molecule `CC(C)OC(=O)c1cccnc1N1CCN(c2ccc(F)cc2)CC1` registered a z-score of -0.216.

In the case of `CC(=O)Nc1c(C(=O)N2CCOCC2)cnn1-c1ccc(C)c(C)c1`, the z-score was -0.0497.

Turning to `O=C(Nc1ccccn1)C12CC3CC(C1)CC(C(=O)Nc1ccccn1)(C3)C2`, the z-score is 0.332.

The molecule `Cc1ccc(S(=O)(=O)Nc2ccccc2-c2ccccc2NS(=O)(=O)c2ccc(C)cc2)cc1` displayed a z-score of -0.159.

The molecule `CC1Cc2ccccc2N1C(=O)CCNS(=O)(=O)c1ccc2c(c1)CCC(=O)N2` (stereo unspecified) had a z-score of -0.0721.

Molecule `CCN(CC)S(=O)(=O)c1ccc2c(c1)nc(CCC(=O)Nc1cccc(C(F)(F)F)c1)n2CC` yielded a z-score of -0.277.

The molecule `Cc1ccc(NC(=O)CN(C)S(=O)(=O)c2cnc[nH]2)cc1C` came in with a z-score of 2.45.

In turn, `COc1cccc(C(=O)Nc2ccccc2)c1` had a z-score of -0.0644.

Turning to `CCN(CC)C(=O)Cn1nc(C)c2ccccc2c1=O`, the z-score is -0.346.

On to `O=C(CSc1nnc(-c2cnccn2)n1Cc1ccco1)c1ccccc1`, for which the z-score is 2.15.

Consider `Cc1cc(C)c(S(=O)(=O)c2ccccc2)c(OC(=O)c2c(Cl)cccc2Cl)n1`, for which the z-score is -0.286.

Consider `Cc1nccn1CC(O)Cn1c2ccccc2c2ccccc21` (stereo unspecified), for which the z-score came to 2.

For `CCCOC(=O)NC(CC)COC(=O)Nc1cccc(C)c1C` (stereo unspecified), the z-score was 3.15 (active).

`COc1ccc(NC(=O)C2CCN(C(=O)c3cccs3)CC2)cc1` gave a z-score of 0.195.
